Read-outs that look alike come from different tables or passages of the source.
Tests used:
Design in all cases: species or system human, MV4-11 + K-562 + COLO205 + SK-N-BE2 + OVCAR-8
CSNK1A1 = details: read-out: apparent Kd, n = 1
CSNK1D = details: read-out: apparent Kd, compound concentrations: 100 nM and 1000 nM (sheet 'Samples'), n = 1
CSNK1E = details: read-out: apparent Kd, compound concentrations: 100 nM and 1000 nM (sheet 'Samples'), n = 1
DDR1 = details: read-out: apparent Kd; compound concentrations: 100 nM and 1000 nM (sheet 'Samples'), CATDS: 4.0127184299889498E-2; n = 1
GAK = details: read-out: apparent Kd; compound concentrations: 100 nM and 1000 nM (sheet 'Samples'), CATDS: 4.3389501889838297E-2; n = 1
MAPK10 = details: read-out: apparent Kd; compound concentrations: 100 nM and 1000 nM (sheet 'Samples'), CATDS: 7.1886071403025706E-2; n = 1
MAPK11 = details: read-out: apparent Kd, n = 1
MAPK14 = details: read-out: apparent Kd, compound concentrations: 100 nM and 1000 nM (sheet 'Samples'), n = 1
MAPK8 = details: read-out: apparent Kd; compound concentrations: 100 nM and 1000 nM (sheet 'Samples'), CATDS: 4.3769759721199501E-2; n = 1
MAPK9 = details: read-out: apparent Kd, n = 1
MAPKAPK2 = details: read-out: apparent Kd, compound concentrations: 100 nM and 1000 nM (sheet 'Samples'), n = 1
NLK = details: read-out: apparent Kd, n = 1
PIK3CD = details: read-out: apparent Kd, compound concentrations: 100 nM and 1000 nM (sheet 'Samples'), n = 1
PIP4K2C = details: read-out: apparent Kd; compound concentrations: 100 nM and 1000 nM (sheet 'Samples'), CATDS: 4.0260686940240001E-2; n = 1
RIPK2 = details: read-out: apparent Kd, compound concentrations: 100 nM and 1000 nM (sheet 'Samples'), n = 1
PKN3 = details: read-out: apparent Kd; compound concentrations:100 nM and 1000 nM (sheet 'Samples'); n = 1
MERTK = details: read-out: apparent Kd; compound concentrations: 100 nM and 1000 nM (sheet 'Samples'), CATDS: 0.12955803655980599; n = 1
DYRK1A = details: read-out: apparent Kd; compound concentrations: 100 nM and 1000 nM (sheet 'Samples'), CATDS: 0.124378507371426; n = 1
LATS1 = details: read-out: apparent Kd; compound concentrations: 100 nM and 1000 nM (sheet 'Samples'), CATDS: 0.13446121771830499; n = 1
NNT = details: read-out: apparent Kd; compound concentrations: 100 nM and 1000 nM (sheet 'Samples'), CATDS: 0.14488734368084999; n = 1
PKN2 = details: read-out: apparent Kd; compound concentrations: 100 nM and 1000 nM (sheet 'Samples'), CATDS: 0.15546286258013101; n = 1
RPS6KB1 = details: read-out: apparent Kd; compound concentrations: 100 nM and 1000 nM (sheet 'Samples'), CATDS: 0.17749177686381501; n = 1
[1] = compound concentrations:100 nM and 1000 nM (sheet 'Samples')

## CN1CCC(n2cnc(-c3ccc(F)cc3)c2-c2ccnc(NCCO)n2)CC1 [SB-226879]
CSNK1A1; compound concentrations: 100 nM and 1000 nM (sheet 'Samples'), CATDS: 7.9796856628157303E-2
  potency estimated from few doses: 91.2 nM
CSNK1D; CATDS: 0.29962108595450698
  potency estimated from few doses: 6.97 nM
CSNK1E; CATDS: 0.149531361707545
  potency estimated from few doses: 21.2 nM
DDR1
  potency estimated from few doses: 2140 nM
GAK
  potency estimated from few doses: 1240 nM
MAPK10
  potency estimated from few doses: 126 nM
MAPK11; compound concentrations: 100 nM and 1000 nM (sheet 'Samples'), CATDS: 4.3828309846065103E-2
  potency estimated from few doses: 1170 nM
MAPK14; CATDS: 0.120722189423433
  potency estimated from few doses: 32.5 nM
MAPK8
  potency estimated from few doses: 1180 nM
MAPK9; compound concentrations: 100 nM and 1000 nM (sheet 'Samples'), CATDS: 6.64061265651648E-2
  potency estimated from few doses: 166 nM
MAPKAPK2; CATDS: 0.113562081493031
  potency estimated from few doses: 37.1 nM
NLK; compound concentrations: 100 nM and 1000 nM (sheet 'Samples'), CATDS: 0.178729596227966
  potency estimated from few doses: 15.4 nM
PIK3CD; CATDS: 8.1619991171871006E-2
  potency estimated from few doses: 85.3 nM
PIP4K2C
  potency estimated from few doses: 2090 nM
RIPK2; CATDS: 4.98304008841833E-2
  potency estimated from few doses: 572 nM

## CC1(C)CC(n2cnc(-c3ccc(F)cc3)c2-c2ccnc(N)n2)CC(C)(C)N1 [SB-221466]
CSNK1A1; compound concentrations: 100 nM and 1000 nM (sheet 'Samples'), CATDS: 9.6046167396209803E-2
  potency estimated from few doses: 694 nM
CSNK1D; CATDS: 0.25228114630202902
  potency estimated from few doses: 37.6 nM
CSNK1E; CATDS: 0.19281480161649001
  potency estimated from few doses: 65.4 nM
MAPK11; compound concentrations: 100 nM and 1000 nM (sheet 'Samples'), CATDS: 9.0675457178051394E-2
  potency estimated from few doses: 958 nM
MAPK14; CATDS: 0.38213111916194098
  potency estimated from few doses: 18.8 nM
MAPKAPK2; CATDS: 0.16941172485113901
  potency estimated from few doses: 89.6 nM
RIPK2; CATDS: 0.10111059470888201
  potency estimated from few doses: 537 nM

## Fc1ccc(-c2ncn(C3CCNCC3)c2-c2ccnc(Oc3ccccc3)n2)cc1 [SB-239272]
CSNK1A1; [1]
  potency estimated from few doses: 1380 nM
MAPK11; [1]
  potency estimated from few doses: 45.4 nM
MAPK9; [1]
  potency estimated from few doses: 1110 nM
NLK; [1]
  potency estimated from few doses: 1500 nM
PKN3
  potency estimated from few doses: 2090 nM

## COc1nccc(-c2c(-c3ccc(F)cc3)ncn2CCCN2CCOCC2)n1 [SB-282852]
CSNK1D; CATDS: 0.15826837082796799
  potency estimated from few doses: 746 nM
CSNK1E; CATDS: 0.12159851027947199
  potency estimated from few doses: 1580 nM
MAPK14; CATDS: 0.160477931801707
  potency estimated from few doses: 722 nM
MAPKAPK2; CATDS: 0.19368451795267799
  potency estimated from few doses: 478 nM
MERTK
  potency estimated from few doses: 1280 nM
PIK3CD; CATDS: 0.42646415805735
  potency estimated from few doses: 128 nM

## CCc1nccc2c1nc(-c1nonc1N)n2CC [SB-751148]
CSNK1D; CATDS: 0.159181013373493
  potency estimated from few doses: 1090 nM
CSNK1E; CATDS: 0.120883925571631
  potency estimated from few doses: 1960 nM
DYRK1A
  potency estimated from few doses: 1830 nM
LATS1
  potency estimated from few doses: 1530 nM
NNT
  potency estimated from few doses: 1310 nM
PKN2
  potency estimated from few doses: 1140 nM
RPS6KB1
  potency estimated from few doses: 902 nM

— paper PMC11062922 (Nature Chemical Biology, 2023)
